Among all 140,000 compounds or so, about 860 (0.61%) were called active. No stated cut-off is given here; in the data, active means inhibition above about 25%; inactive means the rest. The sample as a whole holds a higher share of actives than the screen did.

The term inhibition denotes the change of the read-out against control, counted positive when it falls.

Sequence of E3 ubiquitin-protein ligase RBX1 (Homo sapiens) + Cullin-1 (Homo sapiens) (P62877 whole entry, looked up): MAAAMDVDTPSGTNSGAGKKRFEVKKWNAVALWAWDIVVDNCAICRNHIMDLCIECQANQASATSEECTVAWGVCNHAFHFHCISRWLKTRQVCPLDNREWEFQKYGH
Sequence of E3 ubiquitin-protein ligase RBX1 (Homo sapiens) + Cullin-1 (Homo sapiens) (Q13616 whole entry, looked up): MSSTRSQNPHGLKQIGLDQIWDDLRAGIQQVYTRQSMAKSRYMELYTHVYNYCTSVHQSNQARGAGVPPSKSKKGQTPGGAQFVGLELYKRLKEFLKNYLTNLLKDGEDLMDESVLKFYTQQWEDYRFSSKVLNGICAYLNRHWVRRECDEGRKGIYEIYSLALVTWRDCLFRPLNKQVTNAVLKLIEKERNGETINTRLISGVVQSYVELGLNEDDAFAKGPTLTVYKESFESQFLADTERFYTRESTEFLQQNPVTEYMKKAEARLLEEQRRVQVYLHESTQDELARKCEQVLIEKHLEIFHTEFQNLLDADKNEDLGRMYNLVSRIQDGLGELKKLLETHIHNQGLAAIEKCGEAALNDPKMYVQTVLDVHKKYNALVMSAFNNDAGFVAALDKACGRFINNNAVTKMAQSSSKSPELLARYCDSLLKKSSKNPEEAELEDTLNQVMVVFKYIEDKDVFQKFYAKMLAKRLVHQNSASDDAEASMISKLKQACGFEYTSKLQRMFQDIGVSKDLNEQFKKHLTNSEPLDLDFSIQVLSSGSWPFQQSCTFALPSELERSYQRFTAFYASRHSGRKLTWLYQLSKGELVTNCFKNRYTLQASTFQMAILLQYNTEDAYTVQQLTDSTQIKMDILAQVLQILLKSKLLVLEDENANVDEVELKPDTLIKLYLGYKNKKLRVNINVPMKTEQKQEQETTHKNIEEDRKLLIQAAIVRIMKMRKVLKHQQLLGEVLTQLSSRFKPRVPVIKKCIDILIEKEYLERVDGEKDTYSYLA

This experiment has as its target E3 ubiquitin-protein ligase RBX1 (Homo sapiens) + Cullin-1 (Homo sapiens) (UniProt P62877+Q13616). As to the kind of experiment: inhibitors of human ROC1-CUL1 ubiquitin ligase activity (AID 1347404). The following applies: in vitro K48 di-Ub FRET, acceptor:donor ratio, 45 min; at 10 µM; active compounds read high.
For the compound `COc1cc(/C=C2\C(=N)N3N=C(Cc4cccs4)SC3=NC2=O)cc(OC)c1OC`, the inhibition is 6.55% (inactive).

Take `COC(=O)COc1ccc(/C=N/NC(=O)c2ccc(N(Cc3ccccc3Cl)S(C)(=O)=O)cc2)cc1`: the inhibition is -4.5% (inactive). Consider `CCC(C1=NN2C(=N)/C(=C\c3ccc(OC(=O)c4ccco4)cc3)C(=O)N=C2S1)c1ccccc1` (centres undefined), for which the inhibition is -6.1% (inactive). As to `COc1cc(C2C3=C(CCCC3=O)OC3=C2C(=O)CCC3)ccc1OCC(=O)Nc1ccccc1`, the inhibition is -1.19% (inactive). Regarding `CCOc1cccc2c1N[C@@H](c1ccc(C(=O)O)cc1)[C@H]1CC=C[C@@H]21`, the inhibition was 68.9% (active). Take `O=C(OCc1ccc(Br)cc1)c1ccccc1C(=O)c1ccccc1`: the inhibition was 3.15% (inactive). For the compound `C=CCN1C(=O)N=C(Cc2ccc(-c3cccc(F)c3)o2)C1=O`, the inhibition was 2% (inactive). The figure for `CCCN1C(=O)/C(=C\c2cn(CC(=O)O)c3ccccc23)C(=O)N(c2ccccc2)C1=S` is 48.9% (active); for `COc1cccc(OC/C=C/CN2CCN(C)CC2)c1` it is -3.35% (inactive); for `COc1cccc(CC2(CO)CCN(C(=O)c3cnn(C(C)C)c3)CC2)c1` it is 4.94% (inactive). Turning to `Cn1c(=O)c2c(nc(SCC(=O)Nc3ccc(OC(F)(F)F)cc3)n2Cc2cccc(Cl)c2)n(C)c1=O`, the inhibition was 10% (inactive). The figure for `CC1=NC(=O)C(C#N)=C(C)C1CSCc1ccco1` (centres undefined) is 0.332% (inactive). The figure for `COc1cc(/C=C(/C)[N+](=O)[O-])c2c(c1Br)CCCO2` is -18% (inactive); for `O=C(OCc1ccccc1)c1ccc(O)c(O)c1` it is 43% (active); for `N#CC1C(=N)OC2=C(C(=O)CCC2)C1c1ccsc1` (centres undefined) it is 6.79% (inactive).

As to `Nc1nnnn1/N=C/c1ccc([N+](=O)[O-])o1`, the inhibition is 5.46% (inactive). The figure for `CC1(C)CC(=O)C(=Cc2c[nH]c3ccccc23)C(=O)C1` is -0.144% (inactive); for `Cc1nc2c(sc3nc4ccccc4nc32)c(=O)[nH]1` it is -2.71% (inactive); for `O=C(CC1C(=O)NCCN1CCc1ccccc1)NCCCn1ncc2ccccc21` (centres undefined) it is 0.369% (inactive).

Take `NC(=O)c1ccccc1NC(=O)c1ccc(CN2CCCCC2)cc1`: the inhibition was 4.02% (inactive). Consider `CCOc1ccc(-n2c(Sc3c(N)c4c5c(sc4[nH]c3=O)CCC5)nnc2-c2nn(C)c(C)c2Cl)cc1`, for which the inhibition is -4.22% (inactive).

Take `CC(C)(C)NS(=O)(=O)c1ccc(NC(=O)C2CCCO2)cc1` (centres undefined): the inhibition is -1.62% (inactive).

For `COc1ccc2nc(SCC#CCSc3nc4ccc(OC)cc4[nH]3)[nH]c2c1`, the inhibition is 7.63% (inactive). On to `COc1cccc(C(=O)NC2(C(F)(F)F)C(=O)N=C3C2C(=O)NC(=O)N3c2ccc(C)cc2)c1` (centres undefined), for which the inhibition is -7.22% (inactive). `Cc1cc(/C=C2\C(=O)NC(=S)N(c3ccc(Cl)cc3)C2=O)c(C)n1-c1ccccc1`: the inhibition was 1.69% (inactive). The figure for `CCOC(=O)c1cc(N2C(=O)c3cccc4cccc(c34)C2=O)ccc1Cl` is -1.46% (inactive); for `CCOC(=O)C1=C(C)N=c2s/c(=C\c3ccc(N(CC)CC)cc3O)c(=O)n2C1c1ccc(Br)cc1` (centres undefined) it is 49.4% (active); for `COc1cc(C(=O)O)ccc1OC(=O)C1CCCCC1` it is 2.41% (inactive). For the compound `COc1cccc(OC)c1C(=O)Oc1ccc(Br)cc1Br`, the inhibition was 3.84% (inactive). The figure for `COCCN(CC1CCN(Cc2ccccc2F)CC1)C(=O)CCCN1CCCCC1=O` is 14.5% (inactive).

For `Cc1[nH]c2ccccc2c1C(c1cccnc1)N1CCN(c2ccc(F)cc2)CC1` (centres undefined), the inhibition is 2.08% (inactive). For `CCCCCOc1cccc(OCC(=O)Nc2cccc(OC)c2)c1`, the inhibition was 0.894% (inactive). Take `O=C(Nc1ccccc1Cl)c1cc(-c2ccc(Cl)s2)nc2ccccc12`: the inhibition is -7.97% (inactive).

Consider `C#CCOc1ccc(/C=C2\SC(=S)N(c3cccc(C(=O)O)c3)C2=O)cc1OC`, for which the inhibition is -1.21% (inactive). Regarding `Cc1ccc(C)c(-n2nnc(C(=O)Nc3ccc(N4CCN(C)CC4)cc3)c2C)c1`, the inhibition is 12.2% (inactive). In the case of `CN(C)/C=C/c1c(C#N)c(=O)oc2ccccc12`, the inhibition was 9.69% (inactive).

For the compound `COc1ccc(/C=C/C(=O)c2cc3ccccc3oc2=O)c(OC)c1`, the inhibition was -5.94% (inactive).

Take `O=C([O-])c1ccc(C[n+]2c3ccccc3n3nc4c(cc32)c2cccc3cccc4c32)cc1`: the inhibition was -16.8% (inactive). For `Cc1ccc(NC(=O)C(=O)NC(=O)c2n[nH]c3c2CCCC3)cc1`, the inhibition was 2.41% (inactive). The figure for `CC(=O)Nc1cc(C)ccc1[N+](=O)[O-]` is -2.27% (inactive). `Nc1ccc([N+](=O)[O-])cc1OCc1ccccc1`: the inhibition was 6.18% (inactive).

With `COC(=O)Nc1ccc(S(=O)(=O)N2CCn3c4c(c5cc(C)ccc53)CCCC42)cc1` (centres undefined), the inhibition is -2.9% (inactive). As to `Clc1ccccc1CSc1nnc(-c2ccco2)c(-c2ccco2)n1`, the inhibition is 101% (active). Turning to `CCc1nccn1CCC(=O)NCc1nc(-c2ccc(NC(=O)c3ccc(COC)o3)cc2)oc1C`, the inhibition was -7.82% (inactive). `O=c1cc(Cl)c2ccccc2o1`: the inhibition was -4.6% (inactive). Take `C=CCC(=O)N1CCC(C2CCN(Cc3cccnc3)CC2)C1` (centres undefined): the inhibition was 0.333% (inactive).

Regarding `CCN(CC1CCN(C2CCN(C)CC2)CC1)C(=O)c1occc1C`, the inhibition was 9.69% (inactive). With `CCOC(=O)c1cnc2c(C)cc(Cl)cc2c1N1CCN(Cc2ccccc2)CC1`, the inhibition was -3.19% (inactive). Regarding `CCCNC(=O)c1nnn(-c2ccc(C)cc2)c1C`, the inhibition is 2.76% (inactive). Consider `Clc1cccc(N2N=C(c3cccs3)CC2c2ccccc2)c1` (centres undefined), for which the inhibition was -9.66% (inactive). With `Cc1cc(N2C(=O)C(=O)C(C(=O)c3ccc(F)cc3)C2c2ccccc2)no1` (centres undefined), the inhibition was -4.72% (inactive). With `N#Cc1c(-c2ccccc2)c(-c2ccccc2)n[nH]c1=O`, the inhibition was 49.7% (active).

As for `Cc1ccc(C)c(NC(=O)NC2CCCc3ccccc32)c1` (centres undefined), the inhibition was -5.58% (inactive). Turning to `Cc1cc(/C=C2/C(=N)N3N=C(c4ccccc4Cl)SC3=NC2=O)c(C)n1-c1ccc(Cl)cc1Cl`, the inhibition is 2.61% (inactive).
